# Inconclusive results are not listed. Active and inactive are the calls of the source. Calls come from the whole dose curve; as a rule, active = well fitted inhibition curve with a large enough effect; inconclusive = small, poorly fitted or top-dose-only effect, or effect the other way; inactive = flat fitted curve, though single readings scatter.
# Target: ATP-dependent 6-phosphofructokinase (Trypanosoma brucei brucei) (UniProt O15648)
# Test: qHTS Assay to Find Inhibitors of T. brucei phosphofructokinase: hit validation (AID 492961);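 note: luminescence reports ADP formed as PFK phosphorylates fructose-6-phosphate with ATP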
# Settings: T. brucei PFK, ADP-Glo luminescence; series mostly up to 51.4 µM; activity change, negative = inhibition: at the top concentration
# In short: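 PFK 1.25 nM, F6P 0.5 mM, ATP 0.1 mM, MgCl2 5 mM, 0.1 M TEA pH 8.0, Tween20 0.01%, BSA 0.1%; 45 min RT. ADP-Glo two-step detection, luminescence. qHTS titration; curve fitting with curve-class categorization.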
# % is set by controls: 0 for no effect and ±100 for the full control effect.
# Chain of ATP-dependent 6-phosphofructokinase (Trypanosoma brucei brucei) (O15648 whole entry, looked up): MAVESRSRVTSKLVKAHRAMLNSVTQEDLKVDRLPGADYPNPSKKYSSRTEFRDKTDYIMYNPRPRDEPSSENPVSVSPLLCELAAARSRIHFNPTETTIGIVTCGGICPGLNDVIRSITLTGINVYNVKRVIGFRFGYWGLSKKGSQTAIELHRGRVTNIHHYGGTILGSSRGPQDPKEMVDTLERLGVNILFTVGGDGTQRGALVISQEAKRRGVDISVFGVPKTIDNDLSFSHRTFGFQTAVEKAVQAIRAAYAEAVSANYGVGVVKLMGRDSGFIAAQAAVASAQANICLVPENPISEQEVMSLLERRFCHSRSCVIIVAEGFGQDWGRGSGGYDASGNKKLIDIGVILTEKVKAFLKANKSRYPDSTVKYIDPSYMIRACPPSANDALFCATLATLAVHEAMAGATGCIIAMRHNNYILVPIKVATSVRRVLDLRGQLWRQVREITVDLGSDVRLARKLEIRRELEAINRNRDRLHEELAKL
row,Compound,"activity change, negative = inhibition"
1,O=C(O)CCC/C=C\C[C@@H]1[C@@H](/C=C/[C@@H](O)COc2cccc(C(F)(F)F)c2)[C@H](O)C[C@@H]1O,-0.102% (inactive)
2,COc1ccc(/C=C/C(=O)O)cc1,12.3% (inactive)
3,[O-][N+](=Nc1ccccc1)c1ccccc1,-3.87% (inactive)
4,CCCCC(CC)CCC(CC(C)C)OS(=O)(=O)O (stereo unspecified),13.6% (inactive)
5,CC1CC(O)CC(C)(C)C1 (stereo unspecified),0% (inactive)
6,O=C(CCCN1CCC(C(=O)c2ccc(F)cc2)CC1)c1ccc(F)cc1,2.16% (inactive)
7,C=CCN1CCCC1CNC(=O)c1cc(S(N)(=O)=O)cc(OC)c1OC (stereo unspecified),4.49% (inactive)
8,C[Se]CC[C@H](N)C(=O)O,-0.346% (inactive)
9,[O]=[Bi][O]C(=O)[O][Bi]=[O],3.68% (inactive)
10,Oc1ccc(Cl)c2c1CCC2,-2.38% (inactive)
11,NCC[C@H](O)C(=O)N[C@@H]1C[C@H](N)[C@@H](O[C@H]2O[C@H](CN)CC[C@H]2N)[C@H](O)[C@H]1O[C@H]1O[C@H](CO)[C@@H](O)[C@H](N)[C@H]1O,7.52% (inactive)
12,CC(C)CCC[C@@H](C)[C@H]1CC[C@H]2[C@@H]3CC[C@@H]4C[C@H](O)CC[C@]4(C)[C@H]3CC[C@]12C,14.5% (inactive)
13,CCCCC[C@H](O)/C=C/[C@@H]1[C@H]2C/C(=C/CCCC(=O)O)O[C@H]2C[C@H]1O,9.58% (inactive)
14,O=C(O)/C=C/c1ccccc1,-3.79% (inactive)
15,C=C1C(CCl)(CCl)C2(Cl)C(Cl)C(Cl)C1(Cl)C2(Cl)Cl (stereo unspecified),-0.666% (inactive)
16,COc1ccc(C(=O)c2ccc(C)cc2)c(O)c1,-0.436% (inactive)
17,CC(CC=O)CCCC(C)(C)O (stereo unspecified),-2% (inactive)
18,CO,-12% (inactive)

row,Compound,"activity change, negative = inhibition"
1,CCCOc1cc(N)ccc1C(=O)OCCN(CC)CC,2.39% [at 24.3 µM] (inactive)
2,CCN(CC)CCCC(C)Nc1cc(/C=C/c2ccccc2Cl)nc2cc(Cl)ccc12 (stereo unspecified),3.57% (inactive)
3,CCCOC(=O)c1ccccc1O,7.82% (inactive)
4,Cc1ccc(S(=O)(=O)NCl)cc1,-8.47% (inactive)
5,O=C1c2ccccc2C(=O)c2c1ccc(O)c2O,-18.6% (inactive)
6,CO/N=C(\C(=O)N[C@@H]1C(=O)N2C(C(=O)[O-])=C(C[n+]3cccc4c3CCC4)CS[C@H]12)c1csc(N)n1,-13.2% (inactive)
7,CC(C)C1=CC2=CC[C@@H]3[C@](C)(CCC[C@@]3(C)C(=O)O)[C@H]2CC1,-1.23% (inactive)
8,CCOc1cc(-c2nccc3cc(OC)c(OC)cc23)cc(OCC)c1OCC,19.6% (inactive)
9,CC1CCCCN1CCCOC(=O)c1ccccc1 (stereo unspecified),-7.94% (inactive)
10,CC(C)=CCC/C(C)=C/CC/C(C)=C/CC/C=C(\C)CC/C=C(\C)CCC=C(C)C,5.85% (inactive)
11,CC(CCc1ccc(O)cc1)NCC(O)c1ccc(O)cc1 (stereo unspecified),-5.11% (inactive)
12,CN1CCC(OC(=O)C(Oc2ccc(Cl)cc2)Oc2ccc(Cl)cc2)CC1,6.05% (inactive)
13,O=[n+]1ccn([O-])c2ccccc21,-7.81% (inactive)
14,NC(=O)C1c2ccccc2CCc2ccccc21,6.08% (inactive)
15,CC[C@H]1OC(=O)[C@H](C)[C@@H](O[C@H]2C[C@@](C)(OC)[C@@H](O)[C@H](C)O2)C(C)[C@@H](O[C@@H]2O[C@H](C)C[C@H](N(C)C)[C@@H]2O)[C@](C)(OC)C[C@@H](C)C(=O)[C@H](C)[C@@H](O)[C@]1(C)O (stereo partly specified),2.21% (inactive)
16,Cc1c(C)c2c(c(C)c1OC(=O)CCC(=O)O)CC[C@@](C)(CCC[C@H](C)CCC[C@H](C)CCCC(C)C)O2,-0.925% (inactive)
17,FC(F)(F)C(F)(F)C(F)(F)C(F)(F)C(F)(F)C(F)(F)F,-7.24% (inactive)
18,Cc1c(Cl)cccc1Nc1ncccc1C(=O)O,-11.8% (inactive)

# From PubChem BioAssay (NCATS)
